For eleven molecules, growth results are on record in PubChem BioAssay (NCI).

The panel holds about 83,000 compounds, 20% with a hit somewhere; the sample as a whole holds those more often.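 Percent growth is the endpoint: 0 to 100 indicates growth inhibition (40 means 60% inhibition), 0 means no net growth, and negative values indicate cell death.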 Activity calls are given as the source filed them. The calls were made as follows: active = growth percent below 10; inactive = the rest.

For this assay, the system named is UACC-62 melanoma. Briefly: NCI-60 one-dose screen, 48 h (100 = growth as untreated, 0 = no growth, -100 = all killed). Conditions: 10 µM unless noted.
Take `O[C@@H](c1cc(C(F)(F)F)nc2c(C(F)(F)F)cccc12)[C@H]1CCCCN1`: the growth is 56.2% (inactive).
In the case of `O=C1CCCc2nc3sc4c(=O)n(-c5ccccc5Cl)nnc4c3cc21`, the growth is 90.6% (inactive).
Consider `O=C(CCC(=O)c1nc2ncccc2[nH]1)NN1C(=O)CSC1c1ccc(Cl)cc1` (stereo unspecified), for which the growth is 90.3% (inactive).
To `Cc1[nH]c(C(=O)Nc2cccc(OC3CCNCC3)c2)c(Cl)c1Cl` belongs -55.7% (active); to `CCOC(=O)C(=Cc1cccc(C#N)c1)C(=O)OCC`, 53.4% (inactive).
The result for `C=CCn1c(SCC(=O)Nc2ccc(C(=O)/C=C/c3ccc(OC)cc3)cc2)nnc1-c1ccccc1` reads 74.5% (inactive).
Take `COc1ccc(/C=C/C(=O)c2cc3c(N)c(C(=O)Nc4ccccc4C)sc3nc2C)cc1`: the growth is 16.9% (inactive).
As to `O=C1NC(=O)c2c1c1c3ccccc3[nH]c1c1oc3cc(Br)ccc3c21`, the growth was 48.5% (inactive).
The result for `CS(=O)(=O)Cc1cnc(C2OCCO2)s1` reads 106% (inactive); that for `COc1ccc(C2=Nc3c(N)ncnc3NC(c3cccc(Nc4ccnc5cc(C(F)(F)F)ccc45)c3)C2)cc1` (stereo unspecified), 76.1% (inactive); that for `NS(=O)(=O)c1ccc(N/C=C/C(=O)c2cc3ccccc3oc2=O)cc1`, 93.7% (inactive).
